Results filed as inconclusive are left out. Activity calls are given as the source filed them. Unless noted, calls follow the shape of the dose curve; as a rule, active = well fitted curve in the direction sought with a large enough effect in the repeat runs; inconclusive = weak or mixed curves; inactive = no such curve, though single readings can be large; an effect the other way counts as inactive or inconclusive.
What was measured:
[1] = A CellTox Green Cytotoxicity Assay to monitor cytotoxicity in HepG2 cells - 8 hour (AID 1224890); also: nearly all actives have a fitted effect of over 45% in size
How it was run: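 Real-time, homogeneous cytotoxicity readout: dead-cell DNA staining by CellTox Green in HepG2 monolayers, fluorescence measured at timed intervals up to 40 h of continuous compound exposure.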

[2] = qHTS assay to identify small molecule antagonists of the estrogen receptor alpha (ER-alpha) signaling pathway using the BG1 cell line in the presence of 0.1 nM 17-beta-estradiol - cell viability counter screen (AID 1259241); also: nearly all actives have a fitted effect of over 40% in size
How it was run: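 VM7Luc4E2 cells (endogenous ER-alpha, 4×ERE-luciferase), hormone-starved 5 days in charcoal-stripped FBS, were treated with compounds plus 0.1 nM 17beta-estradiol for 22 hr at 37C; viability read in same wells as CellTiter-Fluor live-cell protease fluorescence.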

[3] = qHTS assay to identify small molecule antagonists of the androgen receptor (AR) signaling pathway using the MDA cell line in the presence of 0.5 nM R1881 - cell viability counter screen (AID 1259242); also: nearly all actives have a fitted effect of over 45% in size
How it was run: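 Cytotoxicity toward MDA-kb2 cells is measured by CellTiter-Fluor live-cell protease fluorescence after 16 hr compound exposure at 37C in the presence of 0.5 nM R1881 stimulator.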

[4] = molecular target: Estrogen receptor (Homo sapiens) (UniProt P03372); test: qHTS assay to identify small molecule antagonists of the estrogen receptor alpha (ER-alpha) signaling pathway using the BG1 cell line in the presence of 0.1 nM 17-beta-estradiol (AID 1259244); also: nearly all actives have a fitted effect of over 50% in size
How it was run: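 After 5 days in hormone-depleted medium (charcoal-stripped serum, no phenol red), VM7Luc4E2 cells were seeded, incubated 24 h, then co-treated with compound and 0.1 nM (final) estradiol for 22 h before luminescence detection.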

[5] = qHTS assay to identify small molecule phospholipidosis (PLD) inducers (AID 1259344; active = well fitted curve in the direction sought with a large enough effect; an effect the other way counts as inactive or inconclusive)
How it was run: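 Phospholipidosis is scored by imaging LipidTOX-stained pits in HepG2 cells exposed to compound for 24 h at 37 C; pit counts and integrated intensities per well and per cell serve as outputs.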

[6] = qHTS assay to identify small molecule HDAC inhibitors (AID 1259364); also: top concentration of the series differs between compounds; nearly all actives have a fitted effect of over 45% in size
How it was run: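 Homogeneous cell-based luminescent assay of endogenous class I/II HDAC activity; HCT-116 cells, 2 h compound exposure, 30 min HDAC-Glo development at RT.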

[7] = qHTS assay to identify small molecule HDAC inhibitors - cell viability counter screen (AID 1259365); also: series mostly up to about 92 µM; nearly all actives have a fitted effect of over 50% in size
How it was run: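 Wild-type HCT-116 cells were seeded at 1,500 per well, incubated overnight at 37 C, then exposed to compounds in DMSO for 2hr. Viability was read by CellTiter-Glo luminescence after 30min at room temperature.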

[8] = qHTS assay to identify small molecule agonists of the sonic hedgehog signaling (Shh) pathway - cell viability counter screen (AID 1259366); also: nearly all actives have a fitted effect of over 50% in size
How it was run: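 NIH/3T3-derived 3T3 Gli1-Luc cells (stable Gli1-responsive firefly luciferase reporter) were seeded, rested 4 hr at 37 C/5% CO2, then exposed to compounds in DMSO for 24 hr; viability was read by CellTiter-Fluor fluorescence in the same wells.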

[9] = qHTS assay to identify small molecule antagonists of the sonic hedgehog signaling (Shh) pathway - cell viability counter screen (AID 1259367); also: nearly all actives have a fitted effect of over 55% in size
How it was run: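 Cells: 3T3 Gli1-Luc, 2,000/well, 4 hr pre-incubation. Compounds in DMSO, then conditioned medium. Incubation 24 hr, 37C, 5% CO2. CellTiter-Fluor at 23 hr, 1 hr, fluorescence.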

[10] = molecular target: Androgen receptor (Homo sapiens) (UniProt P10275); test: qHTS assay to identify small molecule antagonists of the androgen receptor (AR) signaling pathway using the MDA cell line in the presence of 0.5 nM R1881 (AID 1259243); also: nearly all actives have a fitted effect of over 50% in size
How it was run: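 Steps: seed MDA-kb2 cells, incubate 5 hr at 37C; pin-transfer compounds in DMSO; add R1881 to 0.5 nM final; incubate 16 hr; add ONE-Glo, wait 30 min at room temperature; read luminescence.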
% is scaled to controls: 0 for no effect and ±100 for the full control effect.

Sequence of Estrogen receptor (Homo sapiens) (P03372 whole entry, looked up): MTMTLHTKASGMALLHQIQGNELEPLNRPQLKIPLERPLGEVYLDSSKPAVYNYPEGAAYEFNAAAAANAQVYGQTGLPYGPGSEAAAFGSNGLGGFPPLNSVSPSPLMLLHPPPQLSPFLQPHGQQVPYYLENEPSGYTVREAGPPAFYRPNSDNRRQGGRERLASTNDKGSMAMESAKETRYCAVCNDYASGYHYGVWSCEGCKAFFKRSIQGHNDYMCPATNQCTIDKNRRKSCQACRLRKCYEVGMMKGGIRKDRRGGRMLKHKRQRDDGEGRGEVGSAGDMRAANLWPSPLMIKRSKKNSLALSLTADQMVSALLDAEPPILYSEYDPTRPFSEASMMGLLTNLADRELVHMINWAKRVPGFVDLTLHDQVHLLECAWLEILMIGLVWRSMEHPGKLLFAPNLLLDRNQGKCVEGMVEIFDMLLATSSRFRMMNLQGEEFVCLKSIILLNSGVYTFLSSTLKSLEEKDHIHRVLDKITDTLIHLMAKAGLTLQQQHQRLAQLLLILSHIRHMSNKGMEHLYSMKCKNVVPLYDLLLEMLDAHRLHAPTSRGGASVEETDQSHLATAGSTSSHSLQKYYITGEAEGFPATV
Sequence of Androgen receptor (Homo sapiens) (P10275 whole entry, looked up): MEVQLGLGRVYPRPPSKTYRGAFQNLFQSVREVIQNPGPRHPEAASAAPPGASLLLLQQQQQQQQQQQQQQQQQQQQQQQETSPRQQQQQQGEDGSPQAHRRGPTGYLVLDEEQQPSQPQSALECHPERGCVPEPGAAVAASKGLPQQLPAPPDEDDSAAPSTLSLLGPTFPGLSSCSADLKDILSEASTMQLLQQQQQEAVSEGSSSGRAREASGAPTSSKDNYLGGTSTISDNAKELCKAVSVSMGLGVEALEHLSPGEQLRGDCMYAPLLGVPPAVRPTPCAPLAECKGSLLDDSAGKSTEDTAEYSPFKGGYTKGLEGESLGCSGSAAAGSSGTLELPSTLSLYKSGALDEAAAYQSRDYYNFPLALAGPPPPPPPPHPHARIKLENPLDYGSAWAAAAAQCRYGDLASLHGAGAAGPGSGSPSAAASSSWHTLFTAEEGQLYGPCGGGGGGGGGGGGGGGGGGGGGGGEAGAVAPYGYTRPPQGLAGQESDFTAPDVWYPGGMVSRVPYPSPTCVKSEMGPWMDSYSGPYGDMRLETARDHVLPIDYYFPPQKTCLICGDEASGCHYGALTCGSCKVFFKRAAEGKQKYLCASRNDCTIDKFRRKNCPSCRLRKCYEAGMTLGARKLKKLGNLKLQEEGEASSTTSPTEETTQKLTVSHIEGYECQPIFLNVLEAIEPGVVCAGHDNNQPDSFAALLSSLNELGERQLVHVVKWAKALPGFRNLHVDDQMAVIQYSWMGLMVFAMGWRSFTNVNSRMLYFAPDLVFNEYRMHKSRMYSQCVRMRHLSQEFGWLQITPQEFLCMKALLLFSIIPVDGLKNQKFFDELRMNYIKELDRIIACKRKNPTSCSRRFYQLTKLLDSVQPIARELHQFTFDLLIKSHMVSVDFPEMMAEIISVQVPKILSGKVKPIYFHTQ

COC(=O)[C@H]1[C@H]2C[C@@H]3c4[nH]c5cc(OC)ccc5c4CCN3C[C@H]2C[C@@H](OC(=O)COc2ccc(OC)cc2)[C@@H]1OC
inactive: Potency [1] | outcome [2] | outcome [3] | outcome [4] | Potency [5] | Potency [6] | outcome [7] | Potency [8] | outcome [9]

Cc1ncc(CSSCc2cnc(C)c(O)c2CO)c(CO)c1O
inactive: Potency [1] | outcome [2] | outcome [3] | outcome [4] | Potency [5] | Potency [6] | outcome [7] | Potency [8] | outcome [9]

CC1CCN(CCCC(=O)c2ccc(F)cc2)CC1
inactive: Potency [1] | outcome [2] | outcome [3] | outcome [4] | Potency [5] | Potency [6] | outcome [7] | Potency [8] | outcome [9]

O=C1C(CCS(=O)c2ccccc2)C(=O)N(c2ccccc2)N1c1ccccc1 (stereo unspecified)
inactive: Potency [1] | outcome [2] | outcome [3] | outcome [4] | Potency [5] | Potency [6] | outcome [7] | Potency [8] | outcome [9]

O=C(O)c1ccccc1-c1ccc(C(F)(F)F)cc1
inactive: Potency [1] | outcome [2] | outcome [3] | outcome [4] | Potency [5] | Potency [6] | outcome [7] | Potency [8] | outcome [9]

O=C(O)c1ccc[n+]([O-])c1
inactive: Potency [1] | outcome [2] | outcome [3] | Potency [10] | outcome [4] | Potency [5] | Potency [6]

CN(C)CCOC(c1ccc(Cl)cc1)c1ccccn1 (stereo unspecified)
inactive: Potency [1] | outcome [2] | outcome [3] | outcome [4] | Potency [5] | Potency [6] | outcome [7] | Potency [8] | outcome [9]

CCc1cc(S(=O)(=O)O)c2cc(C(C)C)cccc1-2
inactive: Potency [1] | outcome [2] | outcome [3] | outcome [4] | PLD induction [5] -3.58% [at 7.66 µM] | Potency [6] | outcome [7] | Potency [8] | outcome [9]

Nc1nc2c(ncn2CCC(CO)CO)c(=O)[nH]1
inactive: Potency [1] | outcome [2] | outcome [3] | outcome [4] | Potency [5] | outcome [7] | Potency [8] | outcome [9]

CCN1CCCC(OC(=O)C(c2ccccc2)c2ccccc2)C1 (stereo unspecified)
inactive: Potency [1] | outcome [2] | outcome [3] | outcome [4] | Potency [5] | Potency [6] | outcome [7] | Potency [8]

O=C(O)c1ccccc1S
inactive: Potency [1] | outcome [2] | outcome [3] | outcome [4] | Potency [5] | Potency [6] | outcome [7] | Potency [8] | outcome [9]

NCC[C@H](O)C(=O)N[C@@H]1C[C@H](N)[C@@H](O[C@H]2O[C@H](CN)[C@@H](O)[C@H](O)[C@H]2O)[C@H](O)[C@H]1O[C@H]1O[C@H](CO)[C@@H](O)[C@H](N)[C@H]1O
inactive: cytotoxicity increase [1] -0.472% [at 0.29 µM] | activity change, negative = cytotoxicity [2] 7.28% [at 0.349 µM] | viability change, negative = cytotoxic [3] 0.273% [at 0.349 µM] | activity change, negative = inhibition [4] 9.86% [at 0.349 µM] | Potency [5] | activity change, negative = cytotoxicity [7] 1.82% [at 0.349 µM] | viability change, negative = cytotoxic [8] 2.12% [at 0.349 µM]

COc1cc(O)cc(O)c1
inactive: Potency [1] | outcome [2] | outcome [3] | outcome [4] | Potency [5] | Potency [6] | outcome [7] | Potency [8] | outcome [9]

CC(C)[N+](C)(C)CC(O)COc1cccc2ccccc12 (stereo unspecified)
inactive: Potency [1] | outcome [2] | outcome [3] | outcome [4] | Potency [5] | Potency [6] | outcome [7] | Potency [8] | outcome [9]

C[N+](C)(C)CC[N+]1(C)Cc2c(Cl)c(Cl)c(Cl)c(Cl)c2C1
inactive: Potency [1] | outcome [2] | outcome [3] | outcome [4] | Potency [5] | Potency [6] | Potency [8] | outcome [9]

CN(C)C(=O)Nc1ccccc1
inactive: Potency [1] | outcome [2] | outcome [3] | outcome [4] | Potency [6] | outcome [7] | Potency [8]

CCCCCN(CCCCC)C(=O)C(CCC(=O)O)NC(=O)c1ccc(Cl)c(Cl)c1 (stereo unspecified)
inactive: Potency [1] | outcome [2] | outcome [3] | outcome [4] | Potency [5] | Potency [6] | outcome [7] | Potency [8] | outcome [9]

CCC(C(=O)NC(N)=O)c1ccccc1 (stereo unspecified)
inactive: Potency [1] | outcome [2] | outcome [3] | outcome [4] | Potency [5] | Potency [6] | outcome [7] | Potency [8]

CCCCCOC(=O)Nc1nc(=O)n([C@@H]2O[C@H](C)[C@@H](O)[C@H]2O)cc1F
inactive: Potency [1] | outcome [2] | outcome [3] | outcome [4] | Potency [5] | Potency [6] | outcome [7] | Potency [8] | outcome [9]

OCc1ccccn1
inactive: Potency [1] | outcome [2] | outcome [3] | outcome [4] | Potency [5] | Potency [6] | outcome [9]

CN1[C@@H]2CC[C@H]1CC(NC(=O)n1c(=O)[nH]c3ccccc31)C2 (stereo partly specified)
inactive: Potency [1] | outcome [2] | outcome [3] | outcome [4] | Potency [5] | Potency [6] | outcome [7] | Potency [8]

Source: PubChem BioAssay (Tox21)
